Bioassay records: PubChem, National Center for Advancing Translational Sciences (NCATS)
In the library only some 19% were active in any assay of this set; here they are far more common.
TDP1 cell noCPT = qHTS for Inhibitors of human tyrosyl-DNA phosphodiesterase 1 (TDP1): qHTS in cells in absence of CPT; Potency, µM (titrated, usually from 46.2 µM), usual class: inhibitors; DT40 Tdp1-/- hTDP1 cells, no CPT, ATP luminescence, 48 h; hit rate 15% among 420,000; also: nearly all actives have a fitted effect of over 55% in size
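DT40 Tdp1-/-;hTDP1 cells, no CPT (DMSO vehicle only), 400 cells/well; compounds pin-transferred; ≥48 hr, 37 °C; CellTiter-Glo 30 min RT dark, luminescence read.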
TDP1 block = qHTS Assay for Inhibitors of Tyrosyl-DNA Phosphodiesterase (TDP1); Tyrosyl-DNA phosphodiesterase 1 (Homo sapiens), Q9NUW8; recombinant TDP1, AlphaScreen DNA substrate cleavage; Potency, µM (doses to about 130 µM), usual class: inhibitors; hit rate 0.28% among 350,000; also: nearly all actives have a fitted effect of over 40% in size
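Signal: AlphaScreen proximity between streptavidin donor and anti-FITC acceptor beads on intact substrate. Reaction: Tdp1 1 nM, substrate 15 nM final, 5 min RT after 15 min compound preincubation.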
RORg inh = qHTS for inhibitors of ROR gamma transcriptional activity; Nuclear receptor ROR-gamma (Mus musculus), P51450; Drosophila S2 Gal4-RORgamma UAS-luciferase reporter, 20 h; Potency, µM (doses to about 53.6 µM), most hits filed as inhibitors; hit rate 5.4% among 310,000; also: nearly all actives have a fitted effect of over 60% in size
Target sequence (P51450 whole entry, looked up, the tested form may be a part): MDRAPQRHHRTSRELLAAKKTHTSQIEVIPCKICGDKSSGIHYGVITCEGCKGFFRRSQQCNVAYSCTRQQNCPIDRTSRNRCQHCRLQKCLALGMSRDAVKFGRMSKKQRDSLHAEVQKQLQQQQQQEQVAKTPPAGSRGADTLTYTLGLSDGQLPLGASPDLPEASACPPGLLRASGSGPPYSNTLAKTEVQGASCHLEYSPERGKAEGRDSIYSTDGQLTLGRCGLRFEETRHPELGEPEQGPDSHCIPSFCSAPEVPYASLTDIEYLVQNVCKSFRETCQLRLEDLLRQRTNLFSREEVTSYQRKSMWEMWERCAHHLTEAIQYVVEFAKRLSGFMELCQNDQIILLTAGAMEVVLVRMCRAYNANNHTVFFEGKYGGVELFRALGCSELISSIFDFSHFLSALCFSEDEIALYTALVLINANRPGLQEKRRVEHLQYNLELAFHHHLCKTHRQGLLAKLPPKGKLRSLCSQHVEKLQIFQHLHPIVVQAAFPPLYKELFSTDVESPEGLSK
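Using a luciferase readout, inhibitors were identified by reduced reporter activity in Drosophila cells coexpressing a copper-inducible Gal4–ROR gamma fusion and UAS-driven Photinus luciferase, incubated 20 hr after 700 uM copper sulfate.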
DT40 TDP1 CPT = qHTS for Inhibitors of human tyrosyl-DNA phosphodiesterase 1 (TDP1): qHTS in cells in presence of CPT; hit rate 12% among 420,000; Potency, µM (titrated, usually from 46.2 µM), most hits filed as inhibitors; AID 686979, 2013; chicken DT40 Tdp1-/-;hTDP1 cells + 20 nM CPT, ATP luminescence, 48 h; also: nearly all actives have a fitted effect of over 55% in size
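Chicken DT40 Tdp1-/- cells complemented with human TDP1, 400 cells/well, exposed to compounds plus 20 nM camptothecin for at least 48 h at 37 C; viability read as ATP content by CellTiter-Glo luminescence.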
VP16 counter = VP16 counterscreen qHTS for inhibitors of ROR gamma transcriptional activity; Drosophila S2 Gal4-VP16 UAS-luciferase, luminescence, 20 h; Potency, µM (top dose mostly 53.6 µM), most hits filed as inhibitors; hit rate 3.5% among 310,000; AID 2546, 2010;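 also: Gal4-VP16 expression switched on by copper sulfate through the metallothionein promoter; nearly all actives have a fitted effect of over 50% in size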
Each line names hits and unclear results; the compound was inactive in the other large screens. Calls follow the shape of the dose curve; as a rule, active = well fitted curve in the direction sought with a large enough effect; inconclusive = small, poorly fitted or top-dose-only effect, or another doubt; inactive = no such curve, though single readings can be large; an effect the other way counts as inactive or inconclusive.

Cc1[nH]n(-c2ccccc2)c(=O)c1-c1ccccc1	none
COc1ccc(/C(C)=N/Nc2ccc(F)cc2F)c(O)c1	RORg inh inconclusive
O=C(CSc1ncnc2ccccc12)NCCc1ccccc1	none
Cc1cccc(C)c1NC(=O)CCCN1C(=O)CCn2nc(-c3cn(C)c4ccccc34)cc21	TDP1 cell noCPT 13µM, DT40 TDP1 CPT inconclusive (no result: RORg inh, VP16 counter)
COC(=O)CCC(=O)OC1(C)C(=O)C2=CN(CCCOC(C)C)C(c3ccc(OC)cc3)=CC2=C(Br)C1=O (configuration not stated)	TDP1 cell noCPT 16µM, DT40 TDP1 CPT 18µM
O=c1[nH]c2ccccc2nc1CCc1ccccc1	none
CC(Cc1cccnc1)NC(=O)c1cc(COc2ccc(F)cc2Cl)on1 (configuration not stated)	TDP1 cell noCPT 23µM, RORg inh inconclusive, DT40 TDP1 CPT 21µM
CCc1ccc(CNC(=O)c2ccc3nc(SCc4ccc(F)cc4)n(C)c3c2)cc1	TDP1 cell noCPT 21µM, DT40 TDP1 CPT 15µM (no result: RORg inh, VP16 counter)
NC(=O)CC(NC(=O)Cc1ccc(Br)cc1)c1ccc(N2CCN(c3ccccc3)CC2)c([N+](=O)[O-])c1 (configuration not stated)	TDP1 cell noCPT inconclusive, DT40 TDP1 CPT 16.4µM
COc1ccc(Nc2nc(-c3ccc(OC)cc3)cs2)cc1	none
Cc1ccc(C(=O)CCC(=O)N2CCN(C(=O)c3ccco3)CC2)cc1	none
COc1cc(-c2nnc3sc(C4CCCCC4)nn23)cc(OC)c1OC	TDP1 cell noCPT 23µM, RORg inh inconclusive, DT40 TDP1 CPT 16µM
Cc1cccc(C)c1OC[C@H](C)N	none (no result: TDP1 cell noCPT, DT40 TDP1 CPT)
Cc1cc(C)c2c(n1)sc1c(N3CCCCC3)ncnc12	TDP1 cell noCPT inconclusive, DT40 TDP1 CPT inconclusive (no result: TDP1 block)
CC(=O)c1cc2c(cc1NC(=O)c1cc3nc(C(C)C)cc(C(F)(F)F)n3n1)OCO2	TDP1 cell noCPT inconclusive
O=C(NCc1cccnc1)c1ccc(COc2ccc3c(c2)CCC3)o1	TDP1 cell noCPT inconclusive, DT40 TDP1 CPT 18µM, VP16 counter 20µM
CCOC(=O)C1=C(c2ccccc2)NC(=O)NC1c1ccc(OC)cc1OC (configuration not stated)	none (no result: TDP1 block)
Nc1cc(-c2ccccc2)nn1S(=O)(=O)c1ccc(F)cc1	TDP1 cell noCPT 15µM, DT40 TDP1 CPT 29µM, VP16 counter inconclusive
O=C(NCc1ccccc1)c1ccc(NC(=O)C2CCCO2)cc1 (configuration not stated)	none
C[n+]1ccc(/C=C/c2cc[n+](C)c3ccccc23)c2ccccc21	TDP1 cell noCPT 0.079µM, DT40 TDP1 CPT 0.1µM (no result: TDP1 block, RORg inh, VP16 counter)
CCCN1Cc2cccc(C(=O)Nc3ccc(CN4CCCC4)cc3)c2C1=O	TDP1 cell noCPT 23.1µM
CCOc1ccc(OCC)c(S(=O)(=O)N2CCN(c3cccc(C)c3C)CC2)c1	none (no result: TDP1 cell noCPT, RORg inh, DT40 TDP1 CPT, VP16 counter)
COc1cc(/C=N\NC(C)=O)ccc1OC/C=C/c1ccccc1	RORg inh inconclusive, VP16 counter 0.447µM
O=C(CN(CC1CCCO1)C(=O)CNS(=O)(=O)c1ccc(F)cc1)NCc1ccccc1 (configuration not stated)	none
COc1cccc(NC(=O)/C(C#N)=C\c2cn(Cc3ccc(Cl)cc3)c3ccccc23)c1	TDP1 cell noCPT inconclusive, DT40 TDP1 CPT inconclusive (no result: RORg inh, VP16 counter)
COc1cc(CN(C)CC2CCCN(CCc3cccc(C(F)(F)F)c3)C2)ccc1O (configuration not stated)	TDP1 cell noCPT 23.1µM, DT40 TDP1 CPT inconclusive (no result: TDP1 block)
NC(=O)CC(NC(=O)Cc1cccc2ccccc12)c1ccc(N2CCc3ccccc3C2)c([N+](=O)[O-])c1 (configuration not stated)	TDP1 cell noCPT inconclusive, DT40 TDP1 CPT 16.4µM
C=CCN(C(=O)COC(=O)c1cc[n+]([O-])cc1)c1nc(-c2ccccc2)cs1	TDP1 cell noCPT inconclusive, DT40 TDP1 CPT inconclusive (no result: RORg inh, VP16 counter)
Cc1ccccc1N=C/C=C1\N(C)c2ccccc2C1(C)C	TDP1 cell noCPT 8.2µM, RORg inh inconclusive, DT40 TDP1 CPT 18µM, VP16 counter 13µM
Cc1ccc(/C=N/NC(=O)Cc2cccs2)o1	RORg inh inconclusive, VP16 counter 35.5µM
O=C(CN1CCN(c2ccccc2Cl)CC1)NC1CCCc2ccccc21 (configuration not stated)	TDP1 cell noCPT inconclusive, DT40 TDP1 CPT inconclusive
COc1ccc2c(c1)c(C(=O)CN1CCc3ccccc3C1)c(C)n2C	TDP1 cell noCPT 20.6µM, DT40 TDP1 CPT inconclusive
CC(C)(C)OC(=O)N1CCC(c2c(C(=O)NCc3ccccc3)cnn2-c2ccc(F)cc2)CC1	TDP1 cell noCPT 18.4µM, DT40 TDP1 CPT 23.1µM (no result: RORg inh, VP16 counter)
C[C@@H]1CN([C@@H](C)CO)C(=O)CCCn2cc(nn2)CO[C@H]1CN(C)C(=O)CCCN(C)C	none (no result: TDP1 block, RORg inh, VP16 counter)
C#CCOc1c(Cl)cc(/C=C2/C(=O)ON=C2C)cc1OC	TDP1 cell noCPT inconclusive, DT40 TDP1 CPT inconclusive (no result: TDP1 block)
CS(=O)(=O)c1cnc2c(S(=O)(=O)c3ccccc3)cnn2c1N	none
Cc1cc(C)nc(SCCCNCc2ccc(Br)cc2)n1	TDP1 cell noCPT 21µM, RORg inh inconclusive, DT40 TDP1 CPT inconclusive, VP16 counter inconclusive (no result: TDP1 block)
COc1cc2c(c(NC(C)=O)c1)N(C(C)=O)CCC2	none (no result: TDP1 block, RORg inh, VP16 counter)
CCN(CC)CCNc1nc2nonc2nc1NCCN(CC)CC	none (no result: TDP1 block)
O=C(c1ccc2c(c1)N(Cc1ccccc1F)C(=O)c1ccccc1S2=O)N1CCCCC1 (configuration not stated)	none (no result: RORg inh, VP16 counter)
Cn1c2ccccc2c2cnn(CC(=O)NCc3ccc(Cl)cc3)c(=O)c21	none (no result: RORg inh, VP16 counter)
OC[C@@H]1CN(Cc2ccc3c(c2)OCO3)C[C@H](n2cnc3c(NC4CC4)ncnc32)O1	TDP1 cell noCPT 20.6µM, DT40 TDP1 CPT inconclusive (no result: TDP1 block, RORg inh, VP16 counter)
COc1ccc(N(C(=O)c2snc(C(N)=O)c2N)C(C(=O)NC2CCCCC2)c2ccc(C)o2)c(OC)c1 (configuration not stated)	TDP1 cell noCPT 21µM, DT40 TDP1 CPT 12µM
CCn1c(NC(=O)c2cccc(Cn3cc(Cl)cn3)c2)nc2ccccc21	TDP1 cell noCPT 15µM, RORg inh 2.8µM, DT40 TDP1 CPT 15µM, VP16 counter 2µM
CNC(=O)Cn1nc(-c2ccc(C)cc2)c2ccccc2c1=O	TDP1 cell noCPT 15µM, RORg inh inconclusive, DT40 TDP1 CPT inconclusive (no result: TDP1 block)
